Results as given in PubChem BioAssay (NCI).
The panel holds about 83,000 compounds, 20% with a hit somewhere; the sample as a whole holds those more often.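 Activity criterion: percent growth below 10, measured after cells in 96-well plates were exposed to a single compound concentration for 48 hours.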 A number with no mark means an inactive call. The source made the active and inactive calls.

test system: MDA-MB-231 breast; experiment: NCI-60 one-dose screen, 48 h (100 = growth as untreated, 0 = no growth, -100 = all killed); conditions: 10 µM

Compound	growth
O=C1CC(c2cccc(-c3cccnc3)c2)=Nc2ccc(Br)cc2N1	43.6%
CCCOCC(O)CNCCN (centres undefined)	97.5%
COc1ccc(C2C=C(c3ccc(Cl)c(Cl)c3)N=C3SC(C)=CN32)cc1 (centres undefined)	101%
COC(=O)c1cnc2c(c1)Oc1ccccc1-c1ccnn1-2	94.8%
CCCCC(CC#N)(CCC)CCC	126%
COc1cc(OC)cc(N2CCN(C(=O)Nc3nc4cc(F)ccc4nc3OC)CC2)c1	1.05% (active)
CCOC(=O)Nc1ccc2c(c1)C(=O)N(CC)c1ccccc1O2	20.2%
C=C[C@]1(C)C=C2C(=O)[C@@]3(O)OC(=O)[C@@]4(CCCC(C)(C)[C@H]34)[C@@]2(O)CC1	-71.9% (active)
Cc1ccc2c3c(cccc13)-c1ccccc1C2=O	95.5%
CCN(CC)CCn1c(=N)n(CC(O)c2ccc(Cl)c(Cl)c2)c2ccccc21 (centres undefined)	45.1%
COc1cc(Nc2ccnc(N3CCN(c4ccnc5cc(Cl)ccc45)CC3)n2)cc(OC)c1	18.5%
O=C1CC[C@@H](C(=O)N[C@H]2CSSC[C@@H](C(=O)NCCc3ccccc3)NC(=O)[C@H](Cc3ccccc3)NC(=O)[C@@H]3CCCN3C(=O)[C@@H]3CCCN3C2=O)N1	90.1%
COc1cc(C(c2c[nH]c3ccccc23)N2CCCC2)ccc1OCc1ccccc1 (centres undefined)	58.4%
Cc1ccc(/C=C2\CN(Cc3cn(CCNc4ccnc5cc(Cl)ccc45)nn3)C/C(=C\c3ccc(C)cc3)C2=O)cc1	-27.6% (active)
CCNC1(NC#N)CCCCC1	107%
CC(=O)Nc1ccc(Sc2ccc(NC(C)=O)cc2)cc1	100%
O=C(Nc1ccc(CN2CCOCC2)cc1)c1ccc(-c2cc(Cl)ccc2Cl)o1	9.54% (active)
COc1cccc(C(=O)NNc2nc(N3CCN(C4CCCCC4)CC3)nc(N3CCN(C(c4ccccc4)c4ccccc4)CC3)n2)c1	57.2%
Oc1cc(O)c(Br)cc1Br	112%

Compound	growth
CS(=O)(=O)Nc1ccc(Nc2c3ccccc3nc3cc(Cl)ccc23)cc1	86.5%
c1ccc(C2CCCCC2)c(OCCCCCN2CCNCC2)c1	15.9%
Cc1nnc2c3nnc(-c4ccc(Cl)cc4)n3c3ccccc3n12	100%
Cc1ccc(C)c2c1sc1nc3n[nH]c(N)c3c(=N)n12	101%
CCCc1ccnc(NS(=O)(=O)c2ccc(N)cc2)n1	81.9%
CCc1ccc(Nc2cc(C)nc3nc(C)nn23)cc1	-58.3% (active)
CN(C)c1ccc2c(c1)OC(N)=C(C#N)C2c1ccc2c(c1)CCO2 (centres undefined)	21.7%
CC(C)C[C@H](NC(=O)CCn1ccc2ccccc2c1=O)B(O)O	53.8%
COc1ccc(/C=C2\CCC3C(CCCC34OCCO4)C2=O)cc1 (centres undefined)	96%
COc1cc(-c2nc3ccc(C)cc3[nH]2)ccc1OCc1nnc(-c2ccc(CC(C)C)cc2)o1	88.9%
COc1ccc(CSc2nc3cc(OC)c(OC)cc3c(=O)n2-c2ccc(OC)cc2OC)cc1	75.4%
C[N+]1=C(/C=C/c2ccc(I)cc2)C(C)(C)c2ccccc21	67.1%
c1ccc(OCCC[P+](c2ccccc2)(c2ccccc2)c2ccccc2)cc1	11.9%
CCN1CCN(c2nc(NNC(=O)c3cccc(OC)c3)nc(N3CCN(C(c4ccccc4)c4ccccc4)CC3)n2)CC1	71.9%
CNC(=O)c1cc(Oc2ccc(NC(=O)Nc3ccc(Cl)c(C(C)(C)C)c3)c(F)c2)ccn1	48.4%
CCc1cc2n(n1)-c1ncc(C(=O)OC)cc1Oc1ccccc1-2	102%
O=C(O)c1ccc(CNc2ccc(C(=O)CCl)cc2)cc1	104%
CCN(CCCNC(=O)Cc1cc(=O)oc2cc(N(C)C)ccc12)CCNc1ccnc2cc(Cl)ccc12	78.7%

test system: RXF 393 renal; experiment: as above; conditions: 10 µM

Compound	growth
O=C1CC(c2cccc(-c3cccnc3)c2)=Nc2ccc(Br)cc2N1	40.2%
CCCOCC(O)CNCCN (centres undefined)	110%
COc1ccc(C2C=C(c3ccc(Cl)c(Cl)c3)N=C3SC(C)=CN32)cc1 (centres undefined)	83%
COC(=O)c1cnc2c(c1)Oc1ccccc1-c1ccnn1-2	107%
CCCCC(CC#N)(CCC)CCC	126%
COc1cc(OC)cc(N2CCN(C(=O)Nc3nc4cc(F)ccc4nc3OC)CC2)c1	22.1%
CCOC(=O)Nc1ccc2c(c1)C(=O)N(CC)c1ccccc1O2	-4.5% (active)
C=C[C@]1(C)C=C2C(=O)[C@@]3(O)OC(=O)[C@@]4(CCCC(C)(C)[C@H]34)[C@@]2(O)CC1	-97.4% (active)
Cc1ccc2c3c(cccc13)-c1ccccc1C2=O	105%
CCN(CC)CCn1c(=N)n(CC(O)c2ccc(Cl)c(Cl)c2)c2ccccc21 (centres undefined)	76.3%
COc1cc(Nc2ccnc(N3CCN(c4ccnc5cc(Cl)ccc45)CC3)n2)cc(OC)c1	-18.3% (active)
O=C1CC[C@@H](C(=O)N[C@H]2CSSC[C@@H](C(=O)NCCc3ccccc3)NC(=O)[C@H](Cc3ccccc3)NC(=O)[C@@H]3CCCN3C(=O)[C@@H]3CCCN3C2=O)N1	103%
COc1cc(C(c2c[nH]c3ccccc23)N2CCCC2)ccc1OCc1ccccc1 (centres undefined)	52.9%
Cc1ccc(/C=C2\CN(Cc3cn(CCNc4ccnc5cc(Cl)ccc45)nn3)C/C(=C\c3ccc(C)cc3)C2=O)cc1	-89% (active)
CCNC1(NC#N)CCCCC1	108%
CC(=O)Nc1ccc(Sc2ccc(NC(C)=O)cc2)cc1	109%
O=C(Nc1ccc(CN2CCOCC2)cc1)c1ccc(-c2cc(Cl)ccc2Cl)o1	38.4%
COc1cccc(C(=O)NNc2nc(N3CCN(C4CCCCC4)CC3)nc(N3CCN(C(c4ccccc4)c4ccccc4)CC3)n2)c1	64.7%
Oc1cc(O)c(Br)cc1Br	110%

Compound	growth
CS(=O)(=O)Nc1ccc(Nc2c3ccccc3nc3cc(Cl)ccc23)cc1	20.9%
c1ccc(C2CCCCC2)c(OCCCCCN2CCNCC2)c1	36.4%
Cc1nnc2c3nnc(-c4ccc(Cl)cc4)n3c3ccccc3n12	102%
Cc1ccc(C)c2c1sc1nc3n[nH]c(N)c3c(=N)n12	112%
CCCc1ccnc(NS(=O)(=O)c2ccc(N)cc2)n1	102%
CCc1ccc(Nc2cc(C)nc3nc(C)nn23)cc1	-66.5% (active)
CN(C)c1ccc2c(c1)OC(N)=C(C#N)C2c1ccc2c(c1)CCO2 (centres undefined)	23.5%
CC(C)C[C@H](NC(=O)CCn1ccc2ccccc2c1=O)B(O)O	-5.99% (active)
COc1ccc(/C=C2\CCC3C(CCCC34OCCO4)C2=O)cc1 (centres undefined)	96.6%
COc1cc(-c2nc3ccc(C)cc3[nH]2)ccc1OCc1nnc(-c2ccc(CC(C)C)cc2)o1	71.3%
COc1ccc(CSc2nc3cc(OC)c(OC)cc3c(=O)n2-c2ccc(OC)cc2OC)cc1	75.5%
C[N+]1=C(/C=C/c2ccc(I)cc2)C(C)(C)c2ccccc21	70.7%
c1ccc(OCCC[P+](c2ccccc2)(c2ccccc2)c2ccccc2)cc1	31.6%
CCN1CCN(c2nc(NNC(=O)c3cccc(OC)c3)nc(N3CCN(C(c4ccccc4)c4ccccc4)CC3)n2)CC1	56.1%
CNC(=O)c1cc(Oc2ccc(NC(=O)Nc3ccc(Cl)c(C(C)(C)C)c3)c(F)c2)ccn1	90%
CCc1cc2n(n1)-c1ncc(C(=O)OC)cc1Oc1ccccc1-2	114%
O=C(O)c1ccc(CNc2ccc(C(=O)CCl)cc2)cc1	78.4%
CCN(CCCNC(=O)Cc1cc(=O)oc2cc(N(C)C)ccc12)CCNc1ccnc2cc(Cl)ccc12	74.6%
